This is an account of results in PubChem BioAssay (NCATS).

Experiment [1] concerns the target Protein phosphatase 1D (Homo sapiens) (UniProt O15297). Description: RapidFire Mass Spectrometry qHTS Assay for Modulators of WT P53-Induced Phosphatase 1 (WIP1) (AID 1347424).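 Also: amount of dephosphorylated VEPPL-S-QETFS peptide product formed by WIP1.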 The conditions noted are these: WIP1 dephosphorylation of phosphopeptide, RapidFire MS; series mostly up to 63 µM. Summed up:
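WIP1 (10 nM final) was preincubated 1 h at room temperature with compounds in Tris-HCl pH 7.5, 30 mM MgCl2, TCEP, EGTA, BSA; 2 uM VEPPL-pS-QETFS phosphopeptide was added for 5 min, quenched with formic acid, and dephosphorylated product quantified by RapidFire MS.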

For experiment [2] the target is unchanged. Description: Rhodamine-PBP qHTS Assay for Modulators of WT P53-Induced Phosphatase 1 (WIP1) (AID 1347425). The conditions noted are these: recombinant WIP1, Rhodamine-PBP phosphate fluorescence, real-time; series mostly up to 57.5 µM. Summed up:
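WIP1 (5 nM final) was preincubated with compound for 1 hour at room temperature. It then dephosphorylated 10 uM VEPPL-pS-QETFS peptide in Tris-HCl pH 7.5 with 30 mM MgCl2. Released Pi was detected by 10 uM Rh-PBP fluorescence (ex 525/em 598 nm) read at 1-min intervals for 11 min, as delta f1 - f0.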
(qHTS replaces the single test concentration by a dilution series.)

The nature of experiment [3]: Primary qHTS for inhibitors of La Crosse Virus (LACV) - induced cell death in SH-SY5Y cells (AID 1508616).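 Also: top concentration of the series differs between compounds; higher means more rescue of cells from virus-induced death.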 The conditions noted are these: SH-SY5Y LACV cytopathicity rescue, ATP luminescence, 6 d; series mostly up to 9.63 µM. Summed up:
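Readout was luminescence from ATPLite 1step added after a 6-day LACV infection (0.01 MOI) of SH-SY5Y cells that had received pin-transferred compound 24 hr after seeding.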

The target of experiment [4] is Calcium and integrin-binding protein 1 (Homo sapiens) (UniProt Q99828). Description: Primary qHTS for Identification of Calcium Integrin Binding Protein 1 (CIB1) Competitor (AID 1508620).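 Also: GST tagged CIB1 binding a fluorescein labelled alphaIIb integrin peptide tracer; top concentration of the series differs between compounds.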 The conditions noted are these: CIB1-GST / FITC-alphaIIb peptide fluorescence polarization; series mostly up to 114 µM. Summed up:
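Fluorescence polarization competition: CIB1-GST (1 uM final) preincubated with compound 15 min at room temperature, then FITC-labeled alphaIIb peptide (100 nM final) added for another 15 min. Polarization read at Ex 480/Em 540.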

A short description of experiment [5]: Validation qHTS assay for inhibitors of Activation Induced Cytidine Deaminase (AID): UDG Counterscreen signal (AID 1347427). The conditions noted are these: biochemical UDG counterscreen, fluorescence signal; series mostly up to 115 µM. In short, it runs like this:
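Counterscreen read of UDG activity (2 U/mL, 4/3x) in the FRET deamination format with AID (1 uM, 4/3x), DJC20/DJC23 substrates (250 nM, 4x), 4 h at room temperature. NaOH stop, fluorescence at 560 ex/665 em.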

The target in experiment [6] is Single-stranded DNA cytosine deaminase (Homo sapiens) (UniProt Q9GZX7). Description: Validation qHTS assay for inhibitors of Activation Induced Cytidine Deaminase (AID): AID signal (AID 1347429). Also: potency is read from the fitted curve at half-maximal effect. The conditions noted are these: Recombinant AID, FRET ssDNA deamination with UDG, fluorescence; series mostly up to 115 µM. Summed up:
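In this coupled qHTS, AID deaminates a FRET-labelled ssDNA substrate in the presence of UDG over 4 hr at room temperature. Compounds span up to 114 uM final.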

Experiment [7] addresses Calcium and integrin-binding protein 1 (Homo sapiens) (UniProt Q99828). Description: Validation qHTS for Identification of Calcium Integrin Binding protein 1 (CIB1) Competitor (AID 1508618). The note with it: CIB1-GST / FITC-alphaIIb peptide fluorescence polarization; series mostly up to 114 µM. Summed up: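 Fluorescence polarization with 1 uM CIB1-GST and 100 nM FITC-alphaIIb peptide in HEPES pH 7.4, NaCl, 5 mM CaCl2, Tween20. Compounds at up to 114 uM final, preincubated with protein 15 min; read after 15 min more at RT.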

Results filed as inconclusive are left out. Active and inactive are the calls of the source. Calls follow the shape of the dose curve; as a rule, active = well fitted curve in the direction sought with a large enough effect; inconclusive = small, poorly fitted or top-dose-only effect, or another doubt; inactive = no such curve, though single readings can be large; an effect the other way counts as inactive or inconclusive. Where a SMILES comes first, the peptide text is derived from it. [ ]: non-standard residue; d: D form. pGlu = O=C1CC[C@@H](C(=O)O)N1; Thz = O=C(O)[C@@H]1CSCN1

Single-stranded DNA cytosine deaminase (Homo sapiens), sequence (Q9GZX7 whole entry, looked up): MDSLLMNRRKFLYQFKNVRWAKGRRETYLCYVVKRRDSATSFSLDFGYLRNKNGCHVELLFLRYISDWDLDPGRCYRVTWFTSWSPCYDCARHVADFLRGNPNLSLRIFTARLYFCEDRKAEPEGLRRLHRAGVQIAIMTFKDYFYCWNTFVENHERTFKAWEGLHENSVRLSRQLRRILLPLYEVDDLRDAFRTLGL
Calcium and integrin-binding protein 1 (Homo sapiens), sequence (Q99828 whole entry, looked up): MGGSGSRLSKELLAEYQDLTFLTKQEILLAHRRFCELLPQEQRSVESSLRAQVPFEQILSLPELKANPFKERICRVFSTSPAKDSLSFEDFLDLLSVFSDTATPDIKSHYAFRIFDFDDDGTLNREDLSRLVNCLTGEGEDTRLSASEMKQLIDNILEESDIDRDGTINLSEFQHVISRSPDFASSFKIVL
Protein phosphatase 1D (Homo sapiens), sequence (O15297 whole entry, looked up): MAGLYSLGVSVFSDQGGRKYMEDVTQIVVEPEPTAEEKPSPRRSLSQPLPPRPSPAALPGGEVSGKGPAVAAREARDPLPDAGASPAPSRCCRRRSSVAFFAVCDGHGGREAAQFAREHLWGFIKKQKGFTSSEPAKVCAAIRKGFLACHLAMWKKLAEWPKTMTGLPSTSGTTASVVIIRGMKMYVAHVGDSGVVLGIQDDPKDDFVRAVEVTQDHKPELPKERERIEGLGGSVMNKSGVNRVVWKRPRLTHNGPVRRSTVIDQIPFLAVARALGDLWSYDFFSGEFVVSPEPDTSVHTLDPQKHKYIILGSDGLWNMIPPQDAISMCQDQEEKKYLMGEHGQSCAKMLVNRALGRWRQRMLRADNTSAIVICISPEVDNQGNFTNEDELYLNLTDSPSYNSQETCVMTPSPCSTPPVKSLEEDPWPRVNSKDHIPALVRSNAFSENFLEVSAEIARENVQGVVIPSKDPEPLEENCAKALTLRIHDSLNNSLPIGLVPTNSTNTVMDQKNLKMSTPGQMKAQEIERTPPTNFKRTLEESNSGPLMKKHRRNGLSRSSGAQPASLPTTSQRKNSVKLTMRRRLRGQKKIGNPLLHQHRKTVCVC

With `S=c1[nH]c2ccccc2s1`, the Potency result in experiment [1], in experiment [3] and in experiment [4] was “inactive” throughout. Moreover, the result in experiment [2] was inactive.
As for `CCCCN1CCC(n2c(=O)[nH]c3ccccc32)CC1`, the Potency entry in experiment [5], in experiment [6] and in experiment [3] was “inactive” throughout.
As to `CCCn1c(=O)c2[nH]c(-c3ccc(OCC(=O)NCCN)cc3)nc2n(CCC)c1=O`, the Potency entry in experiment [5] and in experiment [6] was “inactive” each time.
For `Nc1ncnc2c1c(I)cn2[C@@H]1C[C@H](N)[C@@H](O)[C@H]1O`, the Potency result in experiment [5], in experiment [6] and in experiment [3] was “inactive” throughout.
Turning to `N#C/C(=C\c1c[nH]c2ccccc12)C(=O)c1ccc(O)c(O)c1`, the Potency entry in experiment [5], in experiment [6] and in experiment [3] was “inactive” in each case.
For the molecule `COC(=O)Nc1nc2ccc(C(=O)C3CC3)cc2[nH]1`, the result in experiment [2] was inactive. Moreover, the Potency entry in experiment [4] is “inactive”.
Turning to `O=C1O/C(=C/Br)CCC1c1cccc2ccccc12` (stereo not drawn), the Potency result in experiment [5] and in experiment [6] was “inactive” in each case.
`O=C(O)CC1CC(c2ccccc2)=NO1` (stereo not drawn): the Potency entry in experiment [5], in experiment [6], in experiment [3] and in experiment [4] was “inactive” each time.
Regarding `Ic1ccc(N2CCN(Cc3c[nH]c4ncccc34)CC2)cc1`, the Potency entry in experiment [5], in experiment [6] and in experiment [3] was “inactive” each time.
`Cc1onc(-c2c(F)cccc2Cl)c1C(=O)N[C@@H]1C(=O)N2[C@@H]1SC(C)(C)[C@@H]2C(=O)O`: the Potency result in experiment [4] is “inactive”.
On to `CCCCC1C(=O)N(c2ccccc2)N(c2ccc(O)cc2)C1=O` (stereo not drawn), for which the Potency result in experiment [3] and in experiment [4] was “inactive” throughout.
In the case of `CCc1c(C(=O)NCCc2ccc(N3CCCCC3)cc2)[nH]c2ccc(Cl)cc12`, the Potency entry in experiment [5], in experiment [6] and in experiment [3] was “inactive” throughout.
On to `COc1ccccc1N1CCN(CCN(C(=O)c2ccc(I)cc2)c2ccccn2)CC1`, for which the Potency result in experiment [5], in experiment [6] and in experiment [3] was “inactive” in each case.
As to `CC1(C)S[C@@H]2[C@H](NC(=O)[C@H](N)c3ccc(O)cc3)C(=O)N2[C@H]1C(=O)O`, in experiment [4], the Potency entry was “inactive”.
In the case of `OC[C@H]1O[C@@H](n2cnc3c(Nc4ccccc4)ncnc32)[C@H](O)[C@@H]1O`, the Potency entry in experiment [5], in experiment [6] and in experiment [3] was “inactive” throughout.
Turning to `O=C(O)c1cc(=O)c2ccccc2[nH]1`, the Potency result in experiment [3] was “inactive”. In experiment [7], the outcome was inactive.
For the molecule `CC1(C)S[C@@H]2[C@H](NC(=O)[C@H](NC(=O)N3CCN(S(C)(=O)=O)C3=O)c3ccccc3)C(=O)N2[C@H]1C(=O)O`, the Potency result in experiment [4] was “inactive”.
On to `N=C(N)SCCc1ccc(CCSC(=N)N)cc1`, for which the Potency result in experiment [5], in experiment [6] and in experiment [3] was “inactive” each time.
On to `CC(COc1ccc(/C=C/c2ccccc2)cc1)[N+](C)(C)C` (stereo not drawn), for which the Potency result in experiment [5] and in experiment [3] was “inactive” in each case.
For `C#CCN1C(C)=C(C(=O)OC)C(c2cccc([N+](=O)[O-])c2)C(C(=O)OCC)=C1C` (stereo not drawn), the Potency entry in experiment [5], in experiment [6] and in experiment [3] was “inactive” each time.
`Cc1ccccc1CNc1ncnc2c1ncn2C1OC(CO)C(O)C1O` (stereo not drawn): the Potency result in experiment [5], in experiment [6] and in experiment [3] was “inactive” each time.
Take `COc1cc(/C=C/C(=O)N2CCN(CC(=O)N3CCCC3)CC2)cc(OC)c1OC`: the Potency entry in experiment [4] is “inactive”.
On to `O=C(O)[C@@H]1C[C@@H](C(=O)O)N1`, for which the Potency entry in experiment [5], in experiment [6] and in experiment [3] was “inactive” each time.
Take `CN(C)CCCO[C@@H]1[C@H]2OC(C)(C)O[C@H]2O[C@@H]1[C@H](O)CO`: the Potency result in experiment [5], in experiment [6] and in experiment [3] was “inactive” each time.
Regarding `Cc1cn([C@H]2CC(N=[N+]=[N-])[C@@H](CO)O2)c(=O)[nH]c1=O` (stereo partly drawn), the result in experiment [7] was inactive.
In the case of `C[C@@H](NC(=O)/C(C#N)=C/c1ccc(O)c(O)c1)c1ccccc1`, the Potency entry in experiment [5], in experiment [6] and in experiment [3] was “inactive” each time.
As for `O=C1CC[C@@H](C(=O)N2CSC[C@H]2C(=O)O)N1` ([pGlu]-[Thz]-OH), the Potency entry in experiment [4] was “inactive”.
In the case of `CN=c1nc(-c2ccccc2)n(-c2ccccc2)s1`, the Potency result in experiment [5], in experiment [6] and in experiment [3] was “inactive” throughout. In addition, the result in experiment [7] was inactive.
As to `CC(=O)O[C@H]1C[C@@]2(C)[C@@H](C[C@@H](O)[C@H]3[C@@]4(C)CC[C@@H](O)[C@@H](C)[C@@H]4CC[C@@]32C)/C1=C(\CCC=C(C)C)C(=O)O`, the Potency result in experiment [4] was “inactive”.
Consider `O=c1[nH]c2cc(Cl)c(Cl)cc2[nH]c1=O`, for which the Potency result in experiment [5], in experiment [6] and in experiment [3] was “inactive” in each case.
`COc1ccccc1N1CCN(CCCCNS(=O)(=O)c2cccc3c(N(C)C)cccc23)CC1`: the Potency result in experiment [5], in experiment [6] and in experiment [3] was “inactive” throughout.
For `CC1(C)[C@@H](O[C@H]2O[C@H](C(=O)O)[C@@H](O)[C@H](O)[C@H]2O[C@@H]2O[C@H](C(=O)O)[C@@H](O)[C@H](O)[C@H]2O)CC[C@]2(C)[C@H]3C(=O)C=C4[C@@H]5C[C@@](C)(C(=O)O)CC[C@]5(C)CC[C@@]4(C)[C@]3(C)CC[C@@H]12`, the Potency result in experiment [4] is “inactive”.
As for `CC(C)NCC(O)COc1cccc2ccccc12` (stereo not drawn), the result in experiment [7] was inactive.
For the molecule `CN1[C@@H]2CC[C@H]1CC(OC(c1ccccc1)c1ccccc1)C2` (stereo partly drawn), the Potency result in experiment [4] is “inactive”.
With `NC(=S)NCCC[C@H](N)C(=O)O`, the Potency result in experiment [5], in experiment [6] and in experiment [3] was “inactive” throughout.
For `COC(=O)[C@H]1[C@H]2C[C@@H]3c4[nH]c5cc(OC)ccc5c4CCN3C[C@H]2C[C@@H](OC(=O)/C=C/c2cc(OC)c(OC)c(OC)c2)[C@@H]1OC`, in experiment [4], the Potency result is “inactive”.
Turning to `CCCCCCCCCCCCCCCC(=O)NCC(COP(=O)([O-])OCC[N+](C)(C)C)OCC` (stereo not drawn), the Potency entry in experiment [5], in experiment [6] and in experiment [3] was “inactive” throughout.
`NCCNC(=O)c1ncsc1-c1cccc(F)c1`: the Potency result in experiment [5], in experiment [6] and in experiment [3] was “inactive” each time.
As for `N.N.O=C(O)C1(C(=O)O)CCC1.[Pt]`, the Potency entry in experiment [5], in experiment [6] and in experiment [3] was “inactive” each time.
Turning to `CCCCC/C=C\CC(O)/C=C/c1cccc(CC(O)CCCCO)n1` (stereo not drawn), the Potency result in experiment [5], in experiment [6] and in experiment [3] was “inactive” in each case.
In the case of `C[C@H](O)[C@H](O)[C@H]1CNc2nc(N)[nH]c(=O)c2N1`, the Potency entry in experiment [4] was “inactive”.
On to `C[N+](C)(CCCCCC[N+](C)(C)CCCN1C(=O)c2cccc3cccc(c23)C1=O)CCCN1C(=O)c2cccc3cccc(c23)C1=O`, for which the Potency result in experiment [5] and in experiment [3] was “inactive” throughout. For the same molecule, in experiment [6], the Potency was 1410 nM (active).
For `CN(C)c1nc2c(Br)c(Br)c(Br)c(Br)c2[nH]1`, in experiment [6], the Potency result is “inactive”.
As for `C=CC(=O)c1ccc(CCCCCC)cc1`, the Potency result in experiment [5], in experiment [6] and in experiment [3] was “inactive” in each case.
